Data as given in PubChem BioAssay (Tox21).
Records with an inconclusive call do not appear. Entries that show only a call come without a potency. Active and inactive are the calls of the source. Unless noted, calls follow the shape of the full dose curve.

Key:
[1] = Nuclear factor erythroid 2-related factor 2/antioxidant responsive element (Nrf2/ARE) small molecule agonists: qHTS cell viability counter screen in human keratinocytes (AID 1919968; active = well fitted curve in the direction sought with a large enough effect in the repeat runs; an effect the other way counts as inactive or inconclusive; also: nearly all actives have a fitted effect of over 55% in size; also: potency is read from the fitted curve at half-maximal effect)
Summary of the method: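 KeratinoSens HaCaT cells, 1,500/well, preincubated 5 h, then exposed to compounds in DMSO for 23 h at 37 C/5% CO2. Viability read as CellTiter-Fluor fluorescence after 1 h, in the same wells as the ARE-luciferase read.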

[2] = target: KiSS-1 receptor (Homo sapiens) (UniProt Q969F8); test: Human kisspeptin (KISS1R) small molecule agonists, calcium flux assay in KISS1R-HEK293 cells (AID 1920064; active = well fitted curve in the direction sought with a large enough effect in the repeat runs; an effect the other way counts as inactive or inconclusive)
Chain of KiSS-1 receptor (Homo sapiens) (Q969F8 whole entry, looked up): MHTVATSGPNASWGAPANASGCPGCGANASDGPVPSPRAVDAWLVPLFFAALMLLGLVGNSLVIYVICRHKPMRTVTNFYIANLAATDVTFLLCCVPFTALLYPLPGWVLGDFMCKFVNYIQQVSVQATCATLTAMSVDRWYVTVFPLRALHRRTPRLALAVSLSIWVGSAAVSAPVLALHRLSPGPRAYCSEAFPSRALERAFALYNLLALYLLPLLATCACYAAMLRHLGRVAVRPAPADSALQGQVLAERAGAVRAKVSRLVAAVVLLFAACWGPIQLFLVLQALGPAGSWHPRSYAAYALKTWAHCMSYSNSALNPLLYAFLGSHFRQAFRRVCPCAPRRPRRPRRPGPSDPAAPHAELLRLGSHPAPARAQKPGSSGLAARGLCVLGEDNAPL
Summary of the method: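 HEK293 cells stably expressing human KISS1R were loaded with calcium dye for 1 h at 37 C, then given compound; fluorescence (Ex/Em 480/540) was read kinetically for 3 min. Fifteen concentrations, triplicate.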

[3] = p53 small molecule agonists, cell-based qHTS assay with human liver microsomes: qHTS cell viability counter screen (AID 1963579); also: nearly all actives have a fitted effect of over 45% in size; also: potency is read from the fitted curve at half-maximal effect
Summary of the method: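 Cells carrying the p53 response-element beta-lactamase reporter are treated for 16 h at 37 C with test compounds in the presence of human liver microsomes and NADPH (both 0.5 mg/mL final); ATP-based CellTiter-Glo luminescence then reports viability.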

[4] = p53 small molecule agonists, cell-based qHTS assay (AID 1963582; active = well fitted activation curve with a large enough effect in the signal ratio in the repeat runs, not every such curve was filed as active; the % refers to the signal ratio)
Summary of the method: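 p53RE-bla reporter cells, compounds added in DMSO after 5 h plating, incubated 16 h at 37 C. Beta-lactamase read via 2 h room-temperature LiveBLAzer B/G FRET substrate, fluorescence intensity.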

[5] = target: 5-hydroxytryptamine receptor 2A (Homo sapiens) (UniProt P28223); test: 5-hydroxytryptamine receptor 2A (HTR2A) small molecule antagonists, cell-based qHTS assay (AID 1963586); also: nearly all actives have a fitted effect of over 45% in size; also: potency is read from the fitted curve at half-maximal effect
Chain of 5-hydroxytryptamine receptor 2A (Homo sapiens) (P28223 whole entry, looked up): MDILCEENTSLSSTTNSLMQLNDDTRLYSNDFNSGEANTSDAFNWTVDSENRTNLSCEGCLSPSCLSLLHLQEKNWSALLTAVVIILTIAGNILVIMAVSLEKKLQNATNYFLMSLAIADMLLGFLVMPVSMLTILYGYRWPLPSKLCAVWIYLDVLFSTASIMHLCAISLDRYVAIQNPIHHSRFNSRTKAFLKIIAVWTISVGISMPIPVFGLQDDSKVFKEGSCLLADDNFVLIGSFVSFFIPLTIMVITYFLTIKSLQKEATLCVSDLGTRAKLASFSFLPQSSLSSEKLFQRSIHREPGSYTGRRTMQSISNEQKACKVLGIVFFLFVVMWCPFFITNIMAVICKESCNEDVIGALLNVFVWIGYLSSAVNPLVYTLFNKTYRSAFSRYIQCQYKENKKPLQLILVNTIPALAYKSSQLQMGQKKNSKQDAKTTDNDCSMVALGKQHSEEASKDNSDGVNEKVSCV
Summary of the method: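 Antagonist-mode intracellular calcium assay: DOI (4 nM) added after 5 min compound pre-incubation at room temperature to dye-loaded HTR2A-CHO cells. Fluorescence followed for 3 min, sampled every second.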

[6] = target: 5-hydroxytryptamine receptor 2A (Homo sapiens) (UniProt P28223); test: 5-hydroxytryptamine receptor 2A (HTR2A) small molecule agonists, cell-based qHTS assay (AID 1963587); also: nearly all actives have a fitted effect of over 30% in size; also: potency is read from the fitted curve at half-maximal effect
Summary of the method: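 CHO cells stably expressing human HTR2A, plated 18 h, loaded with calcium dye 1 h at 37 C. Agonist mode: compounds added and intracellular calcium fluorescence recorded kinetically for 2 min at 1 sec intervals.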

[7] = target: Muscarinic acetylcholine receptor M1 (Homo sapiens) (UniProt P11229); test: Cholinergic receptor muscarinic 1 (CHRM1) small molecule antagonists, cell-based qHTS assay (AID 1963588); also: nearly all actives have a fitted effect of over 40% in size
Chain of Muscarinic acetylcholine receptor M1 (Homo sapiens) (P11229 whole entry, looked up): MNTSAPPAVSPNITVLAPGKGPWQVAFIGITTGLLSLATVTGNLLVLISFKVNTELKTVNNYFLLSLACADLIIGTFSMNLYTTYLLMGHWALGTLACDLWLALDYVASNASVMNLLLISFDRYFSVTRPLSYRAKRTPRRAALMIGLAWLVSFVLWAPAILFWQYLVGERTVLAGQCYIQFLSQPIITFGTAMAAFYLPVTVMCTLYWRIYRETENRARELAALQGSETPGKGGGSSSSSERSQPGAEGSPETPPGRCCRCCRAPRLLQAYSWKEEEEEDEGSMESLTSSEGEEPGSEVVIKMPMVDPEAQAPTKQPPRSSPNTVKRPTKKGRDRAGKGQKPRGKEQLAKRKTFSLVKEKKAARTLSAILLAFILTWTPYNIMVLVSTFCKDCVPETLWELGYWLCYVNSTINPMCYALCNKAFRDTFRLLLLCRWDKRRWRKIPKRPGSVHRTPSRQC
Summary of the method: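 CHRM1-CHO calcium-flux assay, antagonist mode. Cells were seeded 18 h, dye-loaded 1 h at 37 C and given compound for 5 min at RT, then acetylcholine was added at 50nM. FDSS fluorescence was read 3 min; 15 concentrations, three runs.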

[8] = target: Beta-2 adrenergic receptor (Homo sapiens) (UniProt P07550); test: Adrenergic beta2 receptor (ADRB2) small molecule antagonists, cell-based qHTS assay (AID 1963592); also: series mostly up to about 92 µM; nearly all actives have a fitted effect of over 50% in size
Chain of Beta-2 adrenergic receptor (Homo sapiens) (P07550 whole entry, looked up): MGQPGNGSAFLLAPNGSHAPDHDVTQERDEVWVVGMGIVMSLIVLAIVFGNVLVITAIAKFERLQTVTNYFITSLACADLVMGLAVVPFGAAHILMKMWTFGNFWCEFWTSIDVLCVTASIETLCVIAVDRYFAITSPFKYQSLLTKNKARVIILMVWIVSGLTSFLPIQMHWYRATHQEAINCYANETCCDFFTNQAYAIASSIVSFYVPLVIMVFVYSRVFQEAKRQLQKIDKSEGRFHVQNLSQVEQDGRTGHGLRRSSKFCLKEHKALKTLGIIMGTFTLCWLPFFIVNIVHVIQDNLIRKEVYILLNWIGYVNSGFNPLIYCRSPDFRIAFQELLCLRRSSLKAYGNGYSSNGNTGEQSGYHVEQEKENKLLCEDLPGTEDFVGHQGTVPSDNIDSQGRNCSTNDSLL
Summary of the method: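 Cells (CHO, stable ADRB2 overexpression) incubated 18-20hr at 37C; compounds added from DMSO; agonist mix (1nM isoproterenol, 100uM IBMX, 25uM Ro-20-1724) added; 0.5hr RT; d2-cAMP and anti-cAMP-cryptate added; 1hr RT; 665/615 nm read.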

[9] = target: D(2) dopamine receptor (Homo sapiens) (UniProt P14416); test: Dopamine D2 receptor (DRD2) small molecule agonists, cell-based qHTS assay (AID 1963594); also: nearly all actives have a fitted effect of over 35% in size; also: potency is read from the fitted curve at half-maximal effect
Chain of D(2) dopamine receptor (Homo sapiens) (P14416 whole entry, looked up): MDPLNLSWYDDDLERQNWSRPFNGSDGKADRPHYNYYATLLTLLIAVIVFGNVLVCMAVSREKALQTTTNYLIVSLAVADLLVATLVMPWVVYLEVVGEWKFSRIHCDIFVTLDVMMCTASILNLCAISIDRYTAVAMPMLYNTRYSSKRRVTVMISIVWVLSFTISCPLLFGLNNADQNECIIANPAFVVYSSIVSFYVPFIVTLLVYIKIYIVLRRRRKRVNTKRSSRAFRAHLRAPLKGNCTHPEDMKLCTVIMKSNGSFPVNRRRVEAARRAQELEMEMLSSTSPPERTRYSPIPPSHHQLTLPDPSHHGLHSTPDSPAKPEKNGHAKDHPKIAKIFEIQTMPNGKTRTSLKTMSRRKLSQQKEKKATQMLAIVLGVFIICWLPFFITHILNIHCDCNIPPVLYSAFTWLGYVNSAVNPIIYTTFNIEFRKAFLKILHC
Summary of the method: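 HEK293 cells stably expressing human DRD2, pre-treated with PDE inhibitor Ro20-1724 (0.1 mM final) and compound 10 min at room temperature, then stimulated with NKH477 (200nM […]) for 30 min. cAMP read by HTRF (665/620 nm).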

[10] = G protein-coupled receptor (GPCR) small molecule agonists, calcium flux assay: HEK293 wild type cell line counter screen (AID 1920065)
Summary of the method: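 Wild-type HEK293 cells plated 18 h, loaded with calcium dye 1 h at 37 C, then compounds added in agonist mode (ATP as positive control). Kinetic fluorescence Ex/Em 480/540 recorded 3 min at 1 sec intervals; 15 concentrations, triplicate.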

[11] = p53 small molecule agonists, cell-based qHTS assay: qHTS cell viability counter screen (AID 1963581); also: nearly all actives have a fitted effect of over 45% in size
Summary of the method: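 p53RE-bla HCT-116 cells, compounds added 5 h after plating and incubated 16 h at 37 C. Cytotoxicity measured in the same wells as intracellular ATP by CellTiter-Glo luminescence after 30 min at room temperature.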

[12] = target: Muscarinic acetylcholine receptor M1 (Homo sapiens) (UniProt P11229); test: Cholinergic receptor muscarinic 1 (CHRM1) small molecule agonists, cell-based qHTS assay (AID 1963589); also: nearly all actives have a fitted effect of over 35% in size
Summary of the method: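 CHO cells stably expressing human CHRM1 were loaded with calcium dye for 1 h at 37 C, then compound was added in agonist mode. Intracellular calcium fluorescence was followed kinetically at 1 s intervals. Fifteen concentrations were tested in three independent runs.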

[13] = cAMP Responsive Elements (CRE) small molecule agonists, cell-based qHTS assay (AID 1963590)
Summary of the method: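 CRE-bla HEK 293T cells, 2,000/well in DMEM with 10% dialyzed FBS and 25 mM HEPES, pre-incubated 18 h at 37 C, then exposed to compound 3 h at 37 C. Beta-lactamase reporter read with LiveBLAzer B/G FRET substrate after 2 h at room temperature.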

[14] = target: D(2) dopamine receptor (Homo sapiens) (UniProt P14416); test: Dopamine D2 receptor (DRD2) small molecule antagonists, cell-based qHTS assay (AID 1963595; active = well fitted inhibition curve with a large enough effect in the signal ratio in the repeat runs, with a control signal flat; the % refers to the signal ratio; also: potency is read from the fitted curve at half-maximal effect)
Summary of the method: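 Readout: HTRF cAMP, cAMP-d2 competing with cellular cAMP for anti-cAMP cryptate, read after 1 h. Cells: DRD2-HEK293. Conditions: 0.1 mM Ro20-1724, 12 nM quinpirole, 200 nM NKH477, 30 min RT.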

[15] = p53 small molecule agonists, cell-based qHTS assay with rat liver microsomes (AID 1963578)
Summary of the method: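 Read-out is beta-lactamase reporter fluorescence (LiveBLAzer, 2 h, room temperature, dark) in p53RE-bla cells treated 16 h at 37 C with compound, rat liver microsomes and NADPH, both 0.5 mg/mL final.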

[16] = p53 small molecule agonists, cell-based qHTS assay with human liver microsomes (AID 1963577)
Summary of the method: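 Compounds act here after metabolic activation: human liver microsomes and NADPH, both at 0.5 mg/mL final, were co-added to p53RE-bla cells. Incubation ran 16 h at 37 C, followed by LiveBLAzer detection.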

[17] = p53 small molecule agonists, cell-based qHTS assay with rat liver microsomes: qHTS cell viability counter screen (AID 1963580); also: nearly all actives have a fitted effect of over 45% in size; also: potency is read from the fitted curve at half-maximal effect
Summary of the method: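 p53RE-bla HCT-116 cells were exposed 16 h at 37 C to compounds with rat liver microsomes (0.5 mg/mL) and NADPH (0.5 mg/mL). Viability was measured in the same wells as ATP content by CellTiter-Glo luminescence.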

[18] = cAMP Responsive Elements (CRE) small molecule antagonists, cell-based qHTS assay (AID 1963591; active = well fitted inhibition curve with a large enough effect in the signal ratio in the repeat runs, not every such curve was filed as active; the % refers to the signal ratio; also: potency is read from the fitted curve at half-maximal effect)
Summary of the method: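 CRE-bla HEK293T cells plated 18 h, then given compound plus NKH477 at 0.25 uM final for 3 h at 37C. Beta-lactamase reporter read with LiveBLAzer B/G FRET substrate after 2 h at room temperature.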

Row | SMILES | Potency [1] | Potency [2] | Potency [3] | Potency [4] | Potency [5] | Potency [6] | Potency [7] | Potency [8] | Potency [9] | Potency [10] | Potency [11] | Potency [12] | Potency [13] | Potency [14] | Potency [15] | Potency [16] | Potency [17] | Potency [18]
1 | CC1(C)[C@@H](O)CC[C@]2(C)[C@H]3C(=O)C=C4[C@@H]5C[C@@](C)(C(=O)O)CC[C@]5(C)CC[C@@]4(C)[C@]3(C)CC[C@@H]12 | 67.8 µM (active) | inactive | 32 µM (active) | inactive | inactive | 48.4 µM (active) | inactive | inactive | inactive | – | – | – | – | – | – | – | – | –
2 | CCCCC(CC)COS(=O)(=O)O (stereo unspecified) | inactive | inactive | inactive | – | inactive | inactive | – | inactive | inactive | inactive | inactive | inactive | inactive | inactive | – | – | – | –
3 | NCc1cccc(C2CCN(C(=O)c3ccc(C#Cc4ccccc4F)o3)CC2)c1 | 54.5 µM (active) | inactive | inactive | – | – | 21.9 µM (active) | – | – | – | inactive | – | inactive | – | – | inactive | – | – | –
4 | Nc1ccc(C(=O)Nc2ccccc2N)cc1 | inactive | inactive | inactive | inactive | inactive | – | inactive | inactive | – | inactive | inactive | inactive | inactive | inactive | inactive | inactive | inactive | –
5 | CCNc1nc(NC(C)CC)nc(OC)n1 (stereo unspecified) | inactive | inactive | – | inactive | inactive | inactive | inactive | inactive | inactive | inactive | inactive | inactive | inactive | inactive | – | inactive | inactive | –
6 | N#CCCCC(C#N)CCC#N (stereo unspecified) | inactive | inactive | inactive | inactive | inactive | inactive | inactive | – | – | inactive | inactive | inactive | – | inactive | inactive | inactive | inactive | inactive
7 | O=C(Cl)c1ccc(Cl)cc1Cl | inactive | – | inactive | inactive | – | – | inactive | inactive | inactive | inactive | inactive | inactive | inactive | – | inactive | inactive | inactive | inactive
8 | NC1=NCC2c3ccccc3Cc3ccccc3N12 (stereo unspecified) | inactive | inactive | inactive | inactive | – | inactive | inactive | inactive | 4.92 µM (active) | inactive | – | inactive | inactive | inactive | inactive | inactive | inactive | inactive
9 | CC(=O)c1c(C)c([N+](=O)[O-])c(C(C)(C)C)c([N+](=O)[O-])c1C | inactive | inactive | inactive | inactive | inactive | inactive | inactive | inactive | inactive | inactive | inactive | inactive | – | inactive | inactive | inactive | inactive | –
10 | Cc1ccc(O)c2ncccc12 | 2.66 µM (active) | inactive | inactive | inactive | inactive | inactive | inactive | inactive | – | – | inactive | inactive | inactive | inactive | inactive | – | – | 13.3 µM (active)
11 | CCCCC[C@H](O)/C=C/[C@H]1[C@H](O)CC(=O)[C@@H]1C/C=C\CCCC(=O)O | inactive | inactive | – | – | inactive | inactive | inactive | inactive | – | inactive | – | inactive | – | 0.0075 µM (active) | inactive | inactive | inactive | –
12 | O=C(CS)OCCOC(=O)CS | inactive | – | inactive | inactive | inactive | inactive | inactive | inactive | inactive | inactive | inactive | inactive | inactive | inactive | inactive | inactive | inactive | –
13 | CCC(C)[O-].CCC(C)[O-].CCOC(=O)/C=C(/C)[O-].[Al+3] | inactive | inactive | inactive | – | inactive | inactive | – | – | inactive | inactive | – | inactive | inactive | inactive | – | – | inactive | inactive
14 | C[C@H](CCC(=O)O)[C@H]1CC[C@H]2[C@@H]3[C@H](O)C[C@@H]4C[C@H](O)CC[C@]4(C)[C@H]3CC[C@]12C | inactive | inactive | inactive | inactive | – | – | inactive | – | inactive | inactive | inactive | – | – | inactive | inactive | inactive | inactive | –
15 | OC(CN1CCC(Cc2ccc(F)cc2)CC1)c1ccc(Cl)cc1 (stereo unspecified) | 29.8 µM (active) | inactive | inactive | – | 1.63 µM (active) | – | – | – | inactive | inactive | inactive | inactive | inactive | inactive | inactive | inactive | – | inactive
16 | CCCCCCCCn1sc(Cl)c(Cl)c1=O | 13.7 µM (active) | inactive | 36.3 µM (active) | – | – | 43.6 µM (active) | inactive | inactive | inactive | inactive | – | inactive | – | 27.3 µM (active) | inactive | inactive | 36.3 µM (active) | –
17 | Cc1c[nH]c(=S)[nH]c1=O | inactive | inactive | inactive | – | inactive | inactive | inactive | inactive | inactive | inactive | inactive | inactive | inactive | inactive | – | – | inactive | inactive
18 | CCCC(=O)OCC | inactive | inactive | – | inactive | inactive | inactive | inactive | inactive | inactive | inactive | inactive | – | inactive | inactive | – | inactive | inactive | inactive
